The list is not random: actives were taken first. Their share in the collection is about 0.95%.
RE007 growth inh: less growth of the S. pombe RE007 Vpr strain; Potency, µM (titrated, usually from 92.2 µM), inactives show top-dose activity change, negative = less growth, actives largely listed as inhibitors; 360,000 tested, 0.21% active; S. pombe RE007 Vpr strain, BacTiter-Glo ATP luminescence, 24 h; AID 651644; active = well fitted falling curve with a large enough effect; inconclusive = small, poorly fitted or top-dose-only effect; inactive = no such curve, though single readings can be large or run the other way; note: nearly all actives have a fitted effect of over 50% in size
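Fission yeast RE007 carrying one integrated HIV-1 vpr copy, seeded at OD 0.01 in PMG+AL medium with 23 nL pinned compound. Grown 24 h at 30 degrees; viability read by BacTiter-Glo luminescence after 5 min.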
Tb PYK inh: blocks Trypanosoma brucei pyruvate kinase; Q57TT1; TbPYK enzyme, Kinase-Glo Plus ATP luminescence, 45 min; Potency, µM (series often up to 76.8 µM), for the others: at the top dose activity, negative = inhibition, most hits filed as inhibitors; 410,000 tested, 0.12% active; AID 624173; note: nearly all actives have a fitted effect of over 50% in size
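ADP (130 uM final) triggers the TbPYK reaction after compound addition; incubation is 45 min at room temperature. Kinase-Glo Plus is then added and luminescence imaged. Normalized data are fitted to concentration-effect curves.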
Giardia FBPA inh-1: inhibitors of Giardia lamblia fructose-1,6-bisphosphate aldolase; purified Giardia FBPA; A8B2U2; 290,000 tested, 0.71% active; Potency, µM (doses to about 59.6 µM), for the others: at the top dose activity, negative = inhibition, hits mostly inhibitors; note: nearly all actives have a fitted effect of over 55% in size
Target sequence (A8B2U2 whole entry, looked up): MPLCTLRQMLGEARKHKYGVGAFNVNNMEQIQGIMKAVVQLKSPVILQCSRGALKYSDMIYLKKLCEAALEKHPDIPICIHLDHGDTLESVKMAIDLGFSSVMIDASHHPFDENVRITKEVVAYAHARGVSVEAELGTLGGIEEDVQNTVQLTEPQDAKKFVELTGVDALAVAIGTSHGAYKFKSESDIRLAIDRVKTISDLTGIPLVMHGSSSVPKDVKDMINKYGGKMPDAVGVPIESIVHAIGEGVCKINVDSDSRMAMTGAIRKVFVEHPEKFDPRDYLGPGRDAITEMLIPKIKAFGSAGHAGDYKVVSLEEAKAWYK
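40 nM FBPA preincubated 10 min at RT with compound (up to 57.5 uM final), then substrate plus GAPDH/TPI/NAD/arsenate coupling and diaphorase/resazurin added. Fluorescence read after 20 min at RT, 525/598 nm.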
LmPK inh: blocks Leishmania mexicana pyruvate kinase activity. Potency, µM (top dose mostly 57.5 µM), without a hit: at the highest dose activity change, negative = inhibition, hits mostly inhibitors. Q27686. 290,000 tested, 0.37% active. purified LmPK, Kinase-Glo ATP luminescence, 1 h
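Purified LmPK (0.1 nM) converted ADP (0.1 mM) to ATP with PEP (0.5 mM) in imidazole buffer pH 7.2 with KCl and MgCl2, 1 h at room temperature. ATP was read by Kinase-Glo luminescence; data normalized to uninhibited and no-enzyme controls.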
Giardia growth: inhibitors of Giardia lamblia growth. Potency, µM (titrated, usually from 57.5 µM), without a hit: at the top dose activity change, negative = inhibition, most hits filed as inhibitors. Giardia lamblia trophozoite growth inhibition. shares compounds with Giardia FBPA inh-1. AID 2785. 1,500 tested, 5% active;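 note: trophozoites exposed to compound for 48 h at 37 °C; nearly all actives have a fitted effect of over 70% in size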
Mammal cell tox: toxic to mammalian cells in Giardia aldolase counter-screen | 1,500 tested, 4% active | shares compounds with Giardia FBPA inh-1 | mammalian cell viability counter-screen, qHTS | Potency, µM (top dose mostly 57.5 µM), inactives show top-dose viability change, negative = toxicity, most hits filed as inhibitors;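 note: Chinese hamster ovary cells used as mammalian cytotoxicity surrogate; viability measured as cellular ATP by luminescence; compound exposure lasted 48 h before reading; nearly all actives have a fitted effect of over 60% in size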
Giardia FBPA inh-2: confirmation of Giardia fructose-bisphosphate aldolase inhibitors; shares compounds with Giardia FBPA inh-1; purified Giardia aldolase enzyme activity, qHTS; Potency, µM (highest dose often 57.5 µM), for inactives: top-dose activity change, negative = inhibition, hits mostly inhibitors; 1,500 tested, 5% active; note: nearly all actives have a fitted effect of over 45% in size
Rabbit FBPA inh: blocks rabbit muscle aldolase in Giardia aldolase selectivity test; shares compounds with Giardia FBPA inh-1; Rabbit muscle FBPA enzyme inhibition, selectivity counter-screen; Potency, µM (doses to about 57.5 µM), without a hit: top-dose activity, negative = inhibition, usual class: inhibitors; 1,500 tested, 4% active; AID 2794; note: nearly all actives have a fitted effect of over 60% in size
Target sequence (P00883 whole entry, looked up): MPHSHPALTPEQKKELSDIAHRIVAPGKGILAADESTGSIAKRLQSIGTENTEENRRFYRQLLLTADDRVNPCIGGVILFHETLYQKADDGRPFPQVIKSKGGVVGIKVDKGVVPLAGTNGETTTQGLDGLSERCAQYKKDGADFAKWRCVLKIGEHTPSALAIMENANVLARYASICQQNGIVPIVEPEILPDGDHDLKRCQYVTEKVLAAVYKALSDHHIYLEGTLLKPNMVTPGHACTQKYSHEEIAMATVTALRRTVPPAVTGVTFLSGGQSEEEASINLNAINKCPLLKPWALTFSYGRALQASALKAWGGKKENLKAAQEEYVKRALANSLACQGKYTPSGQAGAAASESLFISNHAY
GAPDH counter: GAPDH inhibition flagged for Giardia aldolase hits. shares compounds with Giardia FBPA inh-1. GAPDH coupling enzyme counterscreen, biochemical, qHTS. Potency, µM (highest dose often 57.5 µM), for the others: top-dose activity change, negative = inhibition, actives largely listed as inhibitors. 1,500 tested, 6% active; note: nearly all actives have a fitted effect of over 55% in size
* = called active by the depositor; ? = inconclusive; / = not tested or not shown; ! = a repeat was not active; [ ] = dose if it differs, or a comment. Unless noted, calls come from the whole dose curve; as a rule, active = well fitted curve in the direction sought with a large enough effect; inconclusive = small, poorly fitted or top-dose-only effect, or another doubt; inactive = no such curve, though single readings can be large; an effect the other way counts as inactive or inconclusive. % is set by controls: 0 for no effect and ±100 for the full control effect; potency is the fitted concentration of half-maximal effect.

SMILES | RE007 growth inh | Tb PYK inh | Giardia FBPA inh-1 | LmPK inh | Giardia growth | Mammal cell tox | Giardia FBPA inh-2 | Rabbit FBPA inh | GAPDH counter
COc1cccc(C(=O)N2CCN(Cc3ccccc3Br)CC2)c1 | -19% | 18% | 16µM* | 0% | 0%[10.4 µM] | -5% | -5% | 9% | -13%
O=C(Nc1cccc(F)c1)N1CC[C@@]2(CCCNC2)C1 | / | -7% | -1% | / | / | / | / | / | /
Cc1cc(C)cc(NS(=O)(=O)c2ccc(NC(=S)NC(=O)c3ccc(Br)o3)cc2)c1 | 17% | -7% | -24% | 1% | / | / | / | / | /
COc1ccc(CN2CCN(Cc3ccccc3F)CC2)c(OC)c1 | -6% | -5% | 13µM* | -5% | 19% | 0% | -3% | 7% | -14%
N#Cc1ccccc1NC(=S)NC(=O)c1cccnc1 | 3% | 8% | 14µM* | 1% | 28% | 4% | 6% | -2% | 15%
CC1=C(C#N)C(=O)N(C2CCS(=O)(=O)C2)C(=O)/C1=C\c1ccco1 (stereo unspecified) | / | / | 10µM* | ? | 12%[38.3 µM] | -6% | ? | ? | 21µM*
CC(=O)c1cc(F)c(N2CCOCC2)cc1C | -4% | 0% | 3% | -2% | / | / | / | / | /
COc1ccc(-c2cc(-c3n[nH]c(=S)n3-c3ccccc3Cl)[nH]n2)cc1 | -10% | ? | 18% | -5% | / | / | / | / | /
COc1cc(Br)c(CNc2cc(C)ccc2C)cc1OC | -15% | -6% | 20µM* | -7% | -19% | -3% | -3% | 7% | 6%
COc1ccc(/C=N/Nc2nonc2N)c(OC)c1 | -4% | -2% | 5% | 2% | / | / | / | / | /
COc1cccc(/C=N/NC(=O)C(=O)N/N=C/c2cccc(OC)c2O)c1O | 5% | 2% | 13% | -2% | / | / | / | / | /
CCOC(=O)c1cc(-c2ccc(F)cc2)n(CCC(=O)Nc2ccccc2OC)c1C | / | 8%[15.4 µM] | / | / | / | / | / | / | /
COc1cccc2cc(C(C)N(CCCN3CCOCC3)C(=S)Nc3ccc(C)c(C)c3)oc12 (stereo unspecified) | -3% | -8% | -3% | 0% | / | / | / | / | /
CCCOc1ccc(N2C(=O)CC(N3CCOCC3)C2=O)cc1 (stereo unspecified) | ? | -3% | 9% | 2% | / | / | / | / | /
CC(=O)NNC(=S)NC(=O)c1ccc(C)cc1 | 11% | -7% | 1% | 2% | / | / | / | / | /
Cc1ccc(NNC(N)=S)cc1Cl | ? | -9% | 18µM* | -2% | -22% | 13% | -6% | 3% | -6%
O=C(Nc1ccc2c(c1)CCCN2C(=O)c1cccs1)c1ccc(F)c(F)c1 | / | 5% | / | / | / | / | / | / | /
CCN1CCN(CC(=O)Nc2cc3c(cc2C(C)=O)OCO3)CC1 | 4% | 17% | 13µM* | 4% | -1%[10.4 µM] | 13% | -2% | 3% | 9%
Brc1ccccc1OCCN1CCOCC1 | 5% | 17% | 28µM* | -2% | 31% | 0% | 1% | -7% | 7%
N#CC1=C2SCN(Cc3ccccc3)CN2C(=O)CC1c1cccs1 (stereo unspecified) | -13% | ? | ? | -5% | / | / | / | / | /
CCOC(=O)C1=C(O)/C(=C/c2ccc(CNC(=O)C(=O)Nc3ccc(C)cc3)o2)N=C1C | 1% | -10% | 4.5µM* | -4% | ? | ? | -28% | -13% | 6%
Nc1cccc2[nH]c(C(F)(F)F)nc12 | -19% | -24% | 20µM* | -23% | -22% | ? | ? | -13% | -24%
COc1ccc(N)cc1-n1c(C)ccc1C | -4% | -22% | ? | -9% | 12%[38.3 µM] | 3% | ? | ? | 8.9µM*
Cc1ccc(-n2nc3c(=O)n(C(C)C(=O)NCCC4=CCCCC4)nc(C)c3c2C)cc1 (stereo unspecified) | -14% | 4% | 18% | 11% | / | / | / | / | /
COc1nc(N/N=C/c2ccc(-c3ccccc3[N+](=O)[O-])o2)nc(N2CCOCC2)n1 | / | -14% | 4.5µM* | -2% | -33%[38.3 µM] | -7% | ? | ? | 40µM*
SMILES | RE007 growth inh | Tb PYK inh | Giardia FBPA inh-1 | LmPK inh | Giardia growth | Mammal cell tox | Giardia FBPA inh-2 | Rabbit FBPA inh | GAPDH counter
C[C@@H](O)[C@@H]1C(=O)N2C(C(=O)O)=C([C@H]3CCCO3)S[C@H]12 | / | 2% | / | / | / | / | / | / | /
CCN(CC(=O)Nc1ccc(NC(C)=O)cc1)CC(=O)Nc1ccc(Cl)c(Cl)c1 | -15% | -15% | 7.9µM* | -17% | -6%[10.4 µM] | -6% | 7% | 5% | 5%
Cc1ccccc1C(=O)c1cccn1CC(=O)NCCCN1CCc2ccccc2C1 | -6% | -16% | 16µM* | 2%[11.5 µM] | ? | -12% | 9% | 10% | 6%
CCN(CC)CCCNC(=O)CNC(=O)c1nn(-c2ccc(OC)cc2OC)c(=O)c2ccccc12 | 10% | 3% | / | / | / | / | / | / | /
CC(C)N1CCc2c(sc(NC(=O)CCc3ccccc3)c2C(N)=O)C1 | -2% | -2% | -26% | 0% | / | / | / | / | /
NC(=S)NNc1ccc(Cl)c(Cl)c1 | 11µM* | -13% | 13µM* | 0% | 13% | -10% | -15% | 3% | -6%
COC(=O)c1cccc(CC2(C)C(=O)Nc3ccc(OC(F)(F)F)cc32)c1 (stereo unspecified) | 26%[18.4 µM] | 3% | / | / | / | / | / | / | /
C=CC1=C2C=C(C3CC3)N(Cc3ccccc3)C=C2C(=O)C(C)(OC(=O)c2ccco2)C1=O (stereo unspecified) | / | / | ? | -6%[11.5 µM] | / | / | / | / | /
O=[N+]([O-])c1ccc(NN=Cc2ccccc2O)nc1 | -14% | 9% | / | / | / | / | / | / | /
CCC(=O)Nc1sc2c(c1C(=O)OC)CCN(Cc1ccccc1)C2 | -3% | 4% | 13µM* | 1% | -4% | -21% | -6% | 1% | -22%
COc1ccc2c(c1)-c1nc(/N=C/c3cccc(OC)c3O)sc1CC2 | ? | -5% | 1.4µM* | ? | -28%[38.3 µM] | -2% | ? | ? | ?
CCC(=O)NC1=C(Cl)C(=O)C(NC(=O)CC)=C(Cl)C1=O | / | 2.5µM* | 1.8µM* | ? | 14%[38.3 µM] | ? | 2.9µM* | 5.2µM* | 3.7µM*
CCn1c(O)c(C(c2ccccn2)c2c(O)n(CC)c(=S)[nH]c2=O)c(=O)[nH]c1=S | 4% | -23% | 18µM* | -6% | 18%[10.4 µM] | 5% | -6% | 12% | 11%
CCn1c2ccccc2c2n[nH]c(=S)nc21 | 38% | -26% | 7% | -11% | / | / | / | / | /
Nc1nnnn1CC(=O)N/N=C/c1ccccn1 | -1% | 3% | 18µM* | -5% | -15% | 0% | 2% | 2% | -1%
O=C(CN1CCOCC1)Nc1nc2ccc(Br)cc2s1 | -9%[3.69 µM] | / | -3% | 2% | / | / | / | / | /
COc1ccc(-c2nc3c(c4c2C[C@H](c2ccccc2)OC4)CN(C(=O)Cc2cccs2)CC3)c(C)c1 | / | / | 11%[12.9 µM] | -9%[11.5 µM] | / | / | / | / | /
